Assay outcomes as filed in PubChem.
The list is not random: actives were taken first. Their share in the collection is about 1.8%.
L3MBTL1 inh-1 = inhibitors of human L3MBTL1; Q9Y468; 230,000 compounds, 0.66% hits; Potency, µM (series often up to 57.1 µM), for the others: at the highest dose activity, negative = inhibition, hits mostly inhibitors; AlphaScreen L3MBTL1–H3K9me1 peptide binding; further: on the % scale 0 is the no-effect control and ±100 the full control effect; nearly all actives have a fitted effect of over 60% in size
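L3MBTL1 (50 nM) pre-complexed 30 min with biotinylated H3(1-15)K9me1 peptide (75 nM), then compounds added for 30 min at room temperature; AlphaScreen streptavidin donor/nickel chelate acceptor beads (10 ug/mL final) read after 30 min dark incubation.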
KDM4E inh = inhibitors of human JMJD2E histone demethylase. JMJD2E catalytic domain, FDH-coupled NADH fluorescence (FDH is formaldehyde dehydrogenase). Potency, µM (titrated, usually from 57.1 µM), inactives show at the top dose activity change, negative = inhibition, actives largely listed as inhibitors. AID 2147. 230,000 compounds, 1.6% hits. B2RXH2; active means well fitted inhibition curve with a large enough effect, not every such curve was filed as active; inconclusive means small, poorly fitted or top-dose-only effect, or another doubt; inactive means no such curve, though single readings can be large or run the other way;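 further: 0% = wells with enzyme and -100% = buffer wells without enzyme; nearly all actives have a fitted effect of over 50% in size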
Target sequence (B2RXH2 1-337 limits assumed): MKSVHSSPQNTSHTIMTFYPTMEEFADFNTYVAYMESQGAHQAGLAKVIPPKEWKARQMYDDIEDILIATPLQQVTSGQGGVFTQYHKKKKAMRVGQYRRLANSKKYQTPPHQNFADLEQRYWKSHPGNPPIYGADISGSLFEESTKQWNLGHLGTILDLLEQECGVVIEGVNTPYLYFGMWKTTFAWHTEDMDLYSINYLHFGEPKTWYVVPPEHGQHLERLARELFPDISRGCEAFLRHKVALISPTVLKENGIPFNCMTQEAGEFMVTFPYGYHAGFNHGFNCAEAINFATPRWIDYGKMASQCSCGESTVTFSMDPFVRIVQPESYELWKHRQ
HTT ATP protect = Huntington cell model cytoprotection by ATP luminescence | PC12 HTT-Q103 induced, cytoprotection, ATP luminescence, 40 h | Potency, µM (titrated, usually from 56.4 µM), for inactives: cytoprotection (ATP increase), actives largely listed as activators | 230,000 compounds, 0.14% hits | AID 1471; further: % of control where 0% means no effect; nearly all actives have a fitted effect of over 45% in size
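Compounds added alongside 100 nM tebufenozide, which induces toxic Q103 huntingtin exon 1-GFP in stable PC12 cells; surviving cells quantified by luminescent ATP measurement. Medium: phenol red-free DMEM, 5% equine and 5% calf serum.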
HTT aggregate = reduces HttQ103-GFP aggregates in PC12 cells | Potency, µM (doses to about 46.1 µM), for the others: at the top dose activity change, negative = inhibition, most hits filed as inhibitors | 220,000 compounds, 1.1% hits | PC12 HttQ103-GFP aggregates, Acumen cytometry, 40 h | AID 1688; further: on the % scale 0 is the no-effect control and ±100 the full control effect; nearly all actives have a fitted effect of over 60% in size
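Huntingtin Q103 exon 1–GFP aggregates in induced PC12 cells (100 nM tebufenozide) were quantified by cytometry from lysates, with compounds dosed in titration.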
L3MBTL1 inh-2 = validation of human L3MBTL1 methyl-lysine binding inhibitors | shares compounds with L3MBTL1 inh-1 | L3MBTL1 methyl-lysine binding inhibition, biochemical qHTS | Potency, µM, most hits filed as inhibitors | 500 compounds, 91% hits | AID 540279; further: nearly all actives have a fitted effect of over 70% in size
AlphaScreen ctr2 = counter-screen for L3MBTL1 inhibitors: AlphaScreen signal interference; AID 602224; shares compounds with L3MBTL1 inh-1; 500 tested, under 10 active; Potency, µM (doses to about 57.1 µM), without a hit: at the highest dose activity change, negative = inhibition, actives largely listed as inhibitors; AlphaScreen counterscreen, signal inhibition; further: 0% is about no effect
* = called active by the depositor; [ ] = dose if it differs, or a comment. Unless noted, the call rests on the fitted dose curve; in most records, active means well fitted curve in the direction sought with a large enough effect; inconclusive means small, poorly fitted or top-dose-only effect, or another doubt; inactive means no such curve, though single readings can be large; an effect the other way counts as inactive or inconclusive. Potency means the concentration at half of the fitted maximal effect.

How did CN(C)c1ccc(-c2cncnc2Nc2ccccc2)cc1 do in these assays?
HTT ATP protect: -60.8%

What do the screens show for `Cc1ccc(-c2cc(C(=O)O)c3cc(Br)ccc3n2)o1`?
L3MBTL1 inh-1: 31.6µM*; KDM4E inh: inconclusive; HTT aggregate: 0.2%; L3MBTL1 inh-2: 21.2*; AlphaScreen ctr2: -5.1%

How did C[C@]12CC[C@@H]3c4ccc(O)cc4CC[C@H]3[C@@H]1CCC2OC(=O)CCC1CCCC1 (stereo partly drawn) do in these assays?
HTT ATP protect: 40.7%; HTT aggregate: -11.3%

What do the screens show for `Cc1c(C(=O)OCC(=O)N2CCC(C)CC2)oc2ccccc12`?
L3MBTL1 inh-1: 9.7%

Results for COCc1nnc(NC(=O)c2ccc(S(=O)(=O)N3CCCc4ccccc43)cc2)o1 ?
L3MBTL1 inh-1: 57.5%; KDM4E inh: inconclusive; HTT ATP protect: -134.1%; HTT aggregate: inconclusive

Results for O=C(CSc1ncccc1-c1nc2ccccc2[nH]1)NCc1ccco1 ?
L3MBTL1 inh-1: 35.5µM*; KDM4E inh: inconclusive; HTT ATP protect: -12.5%; HTT aggregate: 4.9%; L3MBTL1 inh-2: 21.2*; AlphaScreen ctr2: inconclusive

How did COC(=O)C1=C(C)NC(C)=C(C(=O)OCCN(C)Cc2ccccc2)[C@@H]1c1cccc([N+](=O)[O-])c1 do in these assays?
HTT ATP protect: -17.4%[1.9 µM]

What do the screens show for `O=c1cc2c(=O)oc3cc(O)c(O)oc3c2c(O)c1O`?
L3MBTL1 inh-1: 0.316µM*; KDM4E inh: 3.98µM*; HTT ATP protect: -8.6%[10 µM]; HTT aggregate: -24.1%[9.22 µM]; L3MBTL1 inh-2: 0.168*; AlphaScreen ctr2: inconclusive

Results for Cc1ccc(N=Nc2ccc(O)c3ncccc23)cc1 ?
L3MBTL1 inh-1: 39.8µM*; KDM4E inh: -2.9%; HTT ATP protect: -55.0%[10 µM]; HTT aggregate: inconclusive; L3MBTL1 inh-2: 16.8*; AlphaScreen ctr2: inconclusive

Results for CCOC(=O)C(C)Sc1nc(-c2ccccn2)ncc1OC (stereo not drawn) ?
L3MBTL1 inh-1: 25.1µM*; KDM4E inh: inconclusive; HTT ATP protect: -21.9%[10 µM]; HTT aggregate: 13.1%; L3MBTL1 inh-2: 26.7*; AlphaScreen ctr2: inconclusive

How did O=C(Nc1ccccc1C(=O)NC1CC1)c1ccc([N+](=O)[O-])o1 do in these assays?
L3MBTL1 inh-1: 31.6µM*; L3MBTL1 inh-2: 18.9*; AlphaScreen ctr2: 9.4%

How did Cc1ccc(C(=O)O)cc1-c1ccc(/C=C2\SC(=O)N(CC(=O)Nc3ccccc3)C2=O)o1 do in these assays?
L3MBTL1 inh-1: inconclusive; KDM4E inh: inconclusive; HTT ATP protect: -13.9%; HTT aggregate: 3.8%[9.22 µM]

What do the screens show for `CC(=O)[C@]1(O)CCC2C3CC(C)C4=CC(=O)C=CC4(C)[C@@]3(F)C(O)C[C@]21C` (stereo partly drawn)?
KDM4E inh: 8.6%; HTT ATP protect: -82.7%

Results for CCS(=O)(=O)N1CCC(c2nc(-c3ccc(C)cc3)no2)CC1 ?
L3MBTL1 inh-1: 3.4%; KDM4E inh: -2.9%; HTT ATP protect: -14.0%[10 µM]; HTT aggregate: inconclusive

Results for NC(=O)c1ccc(NC(=O)COC(=O)/C=C/c2ccc(Br)o2)cc1 ?
L3MBTL1 inh-1: 14.1µM*; L3MBTL1 inh-2: 6.7*; AlphaScreen ctr2: -3.9%

What do the screens show for `COc1ccc(OCC(=O)OCC(=O)NC2CCCCC2C)cc1` (stereo not drawn)?
L3MBTL1 inh-1: 5.8%

What do the screens show for `COC(=O)C1[C@@H](OC)C(OC(=O)COc2ccc(OC)cc2)C[C@@H]2CN3CCc4c([nH]c5cc(OC)ccc45)[C@H]3C[C@H]12` (stereo partly drawn)?
HTT ATP protect: -11.1%; HTT aggregate: 22.9%

How did Cc1ccc(NC(=O)CN2C(=O)S/C(=C/c3ccc(-c4cccc(C(=O)O)c4)o3)C2=O)cc1 do in these assays?
L3MBTL1 inh-1: 35.5µM*; KDM4E inh: -27.4%; HTT ATP protect: 24.6%[10 µM]; HTT aggregate: 18.4%[9.22 µM]; L3MBTL1 inh-2: 26.7*; AlphaScreen ctr2: 2.1%

What do the screens show for `CCC/C=C(\CCC)C(NS(=O)(=O)CC12CCC(CC1=O)C2(C)C)c1ccc(C(=O)OC)cc1` (stereo not drawn)?
KDM4E inh: -2.2%; HTT ATP protect: 11.1%

How did COc1ccc2c(c1)OC(=O)CC2c1ccccc1C (stereo not drawn) do in these assays?
HTT ATP protect: -40.5%[96.6 µM]

How did O=C1CCCC2=C1C(c1ccc(O)c(O)c1)c1c(ccc3ncccc13)N2 (stereo not drawn) do in these assays?
L3MBTL1 inh-1: 2µM*; KDM4E inh: 25.1µM*; HTT ATP protect: -4.7%; HTT aggregate: 28.3%; L3MBTL1 inh-2: 21.2*; AlphaScreen ctr2: 13.6%

What do the screens show for `Cc1cccc(C(=O)NCC(=O)NNC(=O)c2ccccc2O)c1`?
L3MBTL1 inh-1: -3.1%

What do the screens show for `COC(=O)c1c(C)[nH]c(C(=O)C(C)OC(=O)C2CC(=O)N(CCc3ccccc3)C2)c1C` (stereo not drawn)?
L3MBTL1 inh-1: 28.2µM*; L3MBTL1 inh-2: 26.7*; AlphaScreen ctr2: 4.6%

How did Cc1ccc(N=C2NC(=O)S/C2=C\c2ccco2)cc1 do in these assays?
L3MBTL1 inh-1: 25.1µM*; KDM4E inh: -3.1%; HTT ATP protect: -12.1%[1.9 µM]; HTT aggregate: 10.1%; L3MBTL1 inh-2: 11.9*; AlphaScreen ctr2: 7.0%

Results for COC(=O)COc1ccc(C2Nc3c(Cl)ccc(C(=O)O)c3C3C=CCC32)cc1 (stereo not drawn) ?
L3MBTL1 inh-1: 20µM*; KDM4E inh: inconclusive; HTT aggregate: 10.1%; L3MBTL1 inh-2: 16.8*; AlphaScreen ctr2: 3.6%

What do the screens show for `O=C1N/C(=N\N=C\c2ccc3ncccc3c2)SC1Cc1ccc(SC(F)F)cc1` (stereo not drawn)?
KDM4E inh: 5.0%; HTT ATP protect: -45.7%; HTT aggregate: 32.3%

Results for Cc1cccc(/C=C(\C(=O)O)c2ccc(S(=O)(=O)N3CCCC3)s2)c1 ?
L3MBTL1 inh-1: 28.2µM*; L3MBTL1 inh-2: 5.32*; AlphaScreen ctr2: 2.8%

What do the screens show for `COc1cnc(-c2ccccn2)nc1N(C)C`?
L3MBTL1 inh-1: 3.98µM*; KDM4E inh: inconclusive; HTT ATP protect: 29.7%[10 µM]; HTT aggregate: inconclusive; L3MBTL1 inh-2: 6.7*; AlphaScreen ctr2: -80.5%

Results for O=S(=O)(NCc1ccccn1)c1cccc2cccnc12 ?
HTT ATP protect: -6.9%

How did O=C(O)c1c2c(nc3ccccc13)/C(=C/c1ccc(O)cc1)CC2 do in these assays?
L3MBTL1 inh-1: 3.98µM*; KDM4E inh: inconclusive; HTT ATP protect: -148.5%; HTT aggregate: -2.7%; L3MBTL1 inh-2: 1.5*; AlphaScreen ctr2: 1.9%

What do the screens show for `COc1ccc2c(c1)c(=O)oc1c(C)c(OCc3cc(C(=O)O)oc3C)ccc12`?
L3MBTL1 inh-1: 35.5µM*; KDM4E inh: 4.4%; HTT aggregate: 5.4%; L3MBTL1 inh-2: 10.6*; AlphaScreen ctr2: 4.1%

What do the screens show for `COc1ccc(S(=O)(=O)/N=C2/NC(=O)/C(=C/c3ccco3)S2)cc1`?
L3MBTL1 inh-1: 35.5µM*; KDM4E inh: inconclusive; HTT ATP protect: 47.9%[0.074 µM]; HTT aggregate: 12.1%; L3MBTL1 inh-2: 18.9*; AlphaScreen ctr2: -1.3%
